Screens (PubChem)
An excerpt weighted towards active compounds, which were near 2.4% of everything screened.
POLH inh: qHTS for Inhibitors of Polymerase Eta. DNA polymerase eta (Homo sapiens), Q9Y253. recombinant Pol eta, fluorescent DNA replication assay. Potency, µM (series often up to 114 µM), for the others: at the highest dose activity change, negative = inhibition, usual class: inhibitors. hit rate 1.2% among 390,000; note: % is set by controls: 0 for no effect and ±100 for the full control effect
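Pol eta (10 nM) was preincubated with compounds for 15 min at room temperature, after which fluorescent replication substrate (50 nM final) was added to start the reaction. Fluorescence was read kinetically at 0 and 10 min.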
WRN inhibitor: qHTS for Inhibitors of WRN Helicase | Bifunctional 3'-5' exonuclease/ATP-dependent helicase WRN (Homo sapiens), Q14191 | WRN helicase unwinding, fluorescent forked duplex, kinetic | Potency, µM (top dose mostly 114 µM), without a hit: at the highest dose activity change, negative = inhibition, most hits filed as inhibitors | hit rate 0.46% among 360,000; note: % is set by controls: 0 for no effect and ±100 for the full control effect; nearly all actives have a fitted effect of over 55% in size
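Kinetic fluorescence helicase assay: unwinding of a quenched forked DNA duplex (100 nM final) with 2 mM ATP final raises red fluorescence (525/598 nm). Compounds sat 15 min at room temperature with 20 nM WRN beforehand.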
FEN1 inh: qHTS Assay for the Inhibitors of Human Flap endonuclease 1 (FEN1); P39748; Recombinant FEN1 flap cleavage, fluorescence, 15 min; Potency, µM (doses to about 114 µM), inactives show at the top dose activity change, negative = inhibition, hits mostly inhibitors; hit rate 0.35% among 390,000; note: % is set by controls: 0 for no effect and ±100 for the full control effect; nearly all actives have a fitted effect of over 65% in size
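In this screen, 50 nM flap DNA substrate was added to 10 nM FEN1 pretreated with compound for 15 min at room temperature; cleavage was followed with reads at 0 and 15 min, and Hill fitting gave concentration–response parameters.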
Pol kappa inh: qHTS for Inhibitors of Polymerase Kappa. DNA polymerase kappa (Homo sapiens), Q9UBT6. purified Pol kappa, fluorescent DNA synthesis assay, 10 min. Potency, µM (series often up to 107 µM), without a hit: top-dose activity, negative = inhibition, actives largely listed as inhibitors. hit rate 0.53% among 400,000. AID 588579, 2011; note: % is set by controls: 0 for no effect and ±100 for the full control effect
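Kinetic fluorescence screen: compound preincubated 15 min RT with 10 nM enzyme; 50 nM substrate (final) initiates; reads at 0/10 min.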
Pol beta inh: qHTS Assay for Inhibitors of DNA Polymerase Beta; P06746; Pol beta primer extension/strand displacement, fluorescence kinetic; Potency, µM (top dose mostly 114 µM), for inactives: at the top dose activity change, negative = inhibition, usual class: inhibitors; hit rate 1.3% among 340,000; AID 485314, 2010; note: % is set by controls: 0 for no effect and ±100 for the full control effect
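Homogeneous kinetic assay of primer extension and strand displacement by 10 nM Pol beta, preincubated 15 min at room temperature with compound before 50 nM substrate (final) was added. Read at 0 and 10 min; four-parameter Hill fit.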
Pol iota inh: qHTS for Inhibitors of Polymerase Iota; DNA polymerase iota (Homo sapiens), Q9UNA4; Pol iota fluorescent replication assay, 10 min; Potency, µM (doses to about 115 µM), inactives show at the highest dose activity, negative = inhibition, most hits filed as inhibitors; hit rate 1% among 390,000
Target sequence (Q9UNA4 whole entry, looked up): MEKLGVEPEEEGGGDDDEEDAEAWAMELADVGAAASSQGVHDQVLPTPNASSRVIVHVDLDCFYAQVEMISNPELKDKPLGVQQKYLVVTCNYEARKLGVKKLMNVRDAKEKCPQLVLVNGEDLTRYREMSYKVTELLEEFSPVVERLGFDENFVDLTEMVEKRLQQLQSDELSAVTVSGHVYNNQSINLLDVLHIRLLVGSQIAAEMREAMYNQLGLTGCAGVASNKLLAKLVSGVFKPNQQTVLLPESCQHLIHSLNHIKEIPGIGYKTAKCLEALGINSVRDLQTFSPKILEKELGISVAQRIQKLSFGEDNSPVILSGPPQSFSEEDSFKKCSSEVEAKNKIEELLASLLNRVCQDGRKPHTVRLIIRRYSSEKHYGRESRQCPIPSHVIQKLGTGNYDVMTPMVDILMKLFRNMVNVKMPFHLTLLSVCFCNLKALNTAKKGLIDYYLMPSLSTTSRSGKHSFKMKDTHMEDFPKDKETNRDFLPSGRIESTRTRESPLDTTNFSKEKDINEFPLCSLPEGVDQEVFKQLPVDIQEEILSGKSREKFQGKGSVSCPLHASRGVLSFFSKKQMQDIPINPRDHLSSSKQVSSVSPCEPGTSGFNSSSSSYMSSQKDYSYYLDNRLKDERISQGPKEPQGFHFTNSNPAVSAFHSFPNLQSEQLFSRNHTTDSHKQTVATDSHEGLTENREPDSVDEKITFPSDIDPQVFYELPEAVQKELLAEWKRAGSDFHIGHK
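Fluorescent replication assay read twice, at 0 min and 10 min after adding 50 nM (final) substrate. Enzyme (10 nM) and compounds were first incubated 15 min at room temperature; enzyme-free buffer wells were negative controls.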
Starred values were filed as active, the others as inactive; u = inconclusive; x = no result given; ! = a repeat was not active; [ ] = another dose, or the depositor's remark. Calls come from the whole dose curve; as a rule, active = well fitted curve in the direction sought with a large enough effect; inconclusive = small, poorly fitted or top-dose-only effect, or another doubt; inactive = no such curve, though single readings can be large; an effect the other way counts as inactive or inconclusive. Potency is the fitted concentration of half-maximal effect.

SMILES | POLH inh | WRN inhibitor | FEN1 inh | Pol kappa inh | Pol beta inh | Pol iota inh
CC1=NN(c2ccccc2)C(=O)/C1=C/c1cccs1 | -13% | u | u | -3% | 2% | 1.3µM*
Cc1nc2c(C(=O)NCCC(C)C)c[nH]n2c(=O)c1Cc1ccccc1F | -3% | -9%[57.1 µM] | -18% | -12% | 71µM* | u
N#CCC(=O)N1CC2(CC(c3cccc(NC(=O)COc4ccc(Cl)cc4)c3)=NO2)C[C@@H]1C(N)=O (stereo partly drawn) | -5% | 7% | 7% | -12% | 2% | 9%
CCOc1cccc(=O)c2c(C)n(C)c(C)c12 | u | -24% | u | u | u | 22µM*
Cc1cc(=O)oc2cc(OCC(=O)N3CCN(c4ccc(F)cc4)CC3)ccc12 | -7% | -4%[11.6 µM] | 4% | u | 20% | 40µM*
CC(NC(=O)COc1ccc(/C=N/NC(=O)C(=O)Nc2ccccc2Br)cc1)c1ccccc1 (stereo not drawn) | u | -16% | 5% | 9% | 32µM* | u
O=C(Nc1nc2ccccc2s1)c1cc(-c2ccco2)nc2ccccc12 | u | 50µM* | 9% | -5% | 0% | u
Clc1ccc(-c2csc(N/N=C/c3cccnc3)n2)c(Cl)c1 | -18% | -33% | -11% | -25% | 79µM* | 111%
Oc1c(N=Nc2ccccn2)ccc2ccccc12 | -26% | 56µM* | u | 0% | -1% | 49%
Fc1ccc(Nc2ccnc(-c3ccc4c(c3)OCO4)n2)cc1 | x | x | x | -11%[60.1 µM] | x | x
Cc1ccc2c(c1)Oc1ccc(NC(=O)CCl)cc1C(=O)N2 | 79µM* | -4% | 10% | 1% | 14% | -25%
O=C(C[n+]1cc(Br)cc2ccccc21)c1ccc(O)c(O)c1 | x | x | 0% | 2.8µM* | x | u
C[C@H]1c2cccc(O)c2C(=O)C2C(=O)C3(O)C(=O)C(C(N)=O)C(=O)[C@@H](N(C)C)[C@@H]3[C@@H](O)[C@@H]21 (stereo partly drawn) | -10% | 9% | u | -16% | x | u
Nc1nc2[nH]cc(CCc3ccc(C(=O)N[C@@H](CCC(=O)O)C(=O)O)cc3)c2c(=O)[nH]1 | x | x | 3% | u | x | 14%
Cc1coc2c1C(=O)C(=O)c1c-2ccc2c1CCCC2(C)C | 89µM* | -7%[11.6 µM] | u | u | 22µM* | u
Cc1cc(C)c(S(=O)(=O)Nc2ccc3oc4c(c3c2)C(=O)CC(C)(C)C4)cc1C | -10% | x | -15% | -3% | -12% | 79µM*
C#CCOCCOCCOCCNc1nc(N2CCN(C(=O)Cn3cc(CCO)nn3)CC2)nc(N2CCN(C(=O)[C@H]([C@@H](C)CC)n3cc(CCCN=C(N)N)nn3)CC2)n1 | -19% | -6% | 1% | 8% | x | 12%
CCCN(C(=O)COC(=O)c1cc(CC)c(C)s1)c1c(N)n(Cc2ccccc2)c(=O)[nH]c1=O | 18µM* | -8%[11.6 µM] | -11% | u | x | 40µM*
CCCCN(CCCC)c1ccc(Cn2ccc3ccccc32)cc1 | x | x | -3% | -2% | x | 37%
O=S1(=O)C2CC3C=CC2(CN1Cc1ccccc1)O3 (stereo not drawn) | x | x | 8% | 21% | x | 18%
CCc1nc(SC)ncc1C(=O)NCc1cccc(Br)c1 | -9% | x | 10% | -6% | 2% | 16%
CCOC(=O)CN1C(=O)S/C(=C/c2ccc(C)o2)C1=O | -12% | 0% | 0% | -15% | -21% | 77%
CCOc1ccc2c(c1)C(NC(C)=O)C(=O)N2CCN1CCOCC1 (stereo not drawn) | u | 10% | 40µM* | -10% | 0% | u
CC[C@@H]1CN2CCc3cc(OC)c(OC)cc3[C@@H]2C[C@@H]1C[C@H]1NCCc2cc(OC)c(OC)cc21 | x | x | x | -6%[19.4 µM] | x | x
COc1ccc(/C=C/c2ccc3ccccc3[n+]2C)c(OC)c1OC | x | x | -27% | -39% | x | u
SMILES | POLH inh | WRN inhibitor | FEN1 inh | Pol kappa inh | Pol beta inh | Pol iota inh
O=C(C1CCCCC1)N(Cc1cccnc1)c1nc2ccc(Cl)cc2s1 | -4% | x | -17% | -10%[60.1 µM] | 3% | 4%
COc1cc2oc(-c3ccccc3)cc(=O)c2cc1OC | x | x | x | -4%[19.4 µM] | x | x
CCOC(=O)C1=C(C)N=C2c3ccccc3C(=O)C2C1c1ccc(Cl)cc1 (stereo not drawn) | -11% | -21% | -22% | -18% | 9% | 12%
COc1ccc(C(=O)Oc2ccc(/C=N/Nc3ccc(Cl)c(C(=O)O)c3)cc2OC)cc1 | 79µM* | -20% | u | -28% | u | 9%
CN(C)c1ccc(/C=C(\C#N)C(=O)OCC(=O)N(C)C2CCS(=O)(=O)C2)cc1 (stereo not drawn) | 13% | 10% | 4% | 0% | x | 16%
CC1=C(c2ccc(F)cc2)S(=O)(=O)N=C1N1CCC(C(=O)NCCc2ccco2)CC1 | x | x | 2% | -18% | 25µM* | -26%
Cc1ccc(/C=c2\sc3nc(-c4ccco4)nn3c2=O)o1 | 3.5µM* | 56µM* | u | 28µM* | 28µM* | u
CCCC(=O)Nc1ccc(C(=O)N/N=C/c2ccc([N+](=O)[O-])o2)cc1 | u | 3%[11.6 µM] | -29% | -10% | 45µM* | u
O=C(NN=C1c2ccccc2-c2ccccc21)c1ccccc1 | 3% | -9% | -3% | -11% | u | 4%
Cc1ccc2cc3cc(C(=O)NCc4ccco4)oc3nc2c1 | u | u | -24% | u | 79µM* | u
Cc1ccc(C(=O)Nc2ccc(C(=O)N/N=C/c3cccnc3)cc2)cc1 | -5% | -14%[11.6 µM] | -5% | -13% | u | 79µM*
O=C(O[C@@H]1Cc2c(O)cc(O)cc2OC1c1ccc(O)c(O)c1)c1cc(O)c(O)c(O)c1 (stereo partly drawn) | x | x | x | 0.18µM* | x | x
O=C(COC(=O)/C=C/c1ccco1)NCCN1C(=O)CSC1=O | 50µM* | -5% | -1% | -20% | x | -16%
CSCC[C@H](NC(=O)[C@@H]1CCCN1C(=O)CNC(=O)[C@H](CCCCN)NC(=O)[C@H](Cc1cnc[nH]1)NC(=O)[C@H](CO)NC(=O)[C@H](CC(C)C)NC(=O)[C@H](CCCNC(=N)N)NC(=O)[C@@H]1CCCN1C(=O)[C@H](CCCNC(=N)N)NC(=O)[C@H](CCC(N)=O)NC(=O)[C@H](CCCNC(=N)N)NC(=O)[C@H](CCCNC(=N)N)NC(=O)[C@H](Cc1ccccc1)NC(=O)[C@@H](N)CCCCN)C(=O)N1CCC[C@H]1C(=O)N[C@@H](Cc1ccccc1)C(=O)O | x | x | x | 15%[60.1 µM] | x | x
CC(C)(C)C1CCc2c(sc3nnn(CCOc4ccccc4)c(=O)c23)C1 (stereo not drawn) | x | x | 8% | -10% | 25µM* | -9%
CCCCCN1CC(O)=C(c2nc3ccccc3[nH]2)C1=N | 6% | 6% | 1% | -8% | 32µM* | 67%
COc1ccc(Cl)cc1NC(=O)C1Cc2ccccc2CN1S(C)(=O)=O (stereo not drawn) | u | 2%[11.6 µM] | -7% | -35% | u | 56µM*
CC1(OC(=O)C2CCCC2)C(=O)C=C2C=C3CCCCN3C=C2C1=O (stereo not drawn) | u | 6% | -3% | u | 13% | u
